Assay results as given in PubChem BioAssay (NCATS).
Values joined by “and” are separate entries in the source; they are usually repeats but may differ in a detail not shown here. Equal values may be shown once. Results filed as inconclusive are left out. Active and inactive are the calls of the source. Calls come from the whole dose curve; as a rule, active = well fitted curve in the direction sought with a large enough effect; inconclusive = small, poorly fitted or top-dose-only effect, or another doubt; inactive = no such curve, though single readings can be large; an effect the other way counts as inactive or inconclusive.

Legend:
[1] = Quantitative highthroughput screen to assess conditional lethalithy of NOMO1 cells grown in RPMI1640 with dialyzed fetal bovine serum (RPMI+ds) (AID 1963877); note: nearly all actives have a fitted effect of over 30% in size; note: potency is the fitted concentration of half-maximal effect;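 for viability: series mostly up to about 46 µM; 100% = DMSO control wells and 0% = empty wells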
Outline: (§1)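 Each medium arm—HPLM with 10% dialyzed FBS, or RPMI1640 with 5 mM glucose and 10% untreated or dialyzed FBS—was screened against an 11-point, 3-fold compound titration for 48 h at 37 °C, with CellTiter-Glo luminescence as endpoint.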

[2] = Quantitative highthroughput screen to assess conditional lethalithy of P12 Ichikawa cells grown in Human Plasma-Like Medium with dialyzed fetal bovine serum (HPLM+ds) (AID 1963879); conditions: Potency: viability; note: nearly all actives have a fitted effect of over 35% in size; note: potency is the fitted concentration of half-maximal effect; for viability: series mostly up to about 46 µM
Outline: as §1

[3] = Quantitative highthroughput screen to assess conditional lethalithy of P12 Ichikawa cells grown in RPMI1640 with untreated serum (RPMI+s) (AID 1963881); conditions: Potency: viability; note: nearly all actives have a fitted effect of over 35% in size; note: potency is the fitted concentration of half-maximal effect;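 for viability: series mostly up to about 46 µM; 100% = DMSO wells and 0% = empty wells without cells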
Outline: as §1

[4] = Quantitative highthroughput screen to assess conditional lethalithy of SEM cells grown in Human Plasma-Like Medium with dialyzed fetal bovine serum (HPLM+ds) (AID 1963882); note: nearly all actives have a fitted effect of over 35% in size; note: potency is the fitted concentration of half-maximal effect; for viability: series mostly up to about 46 µM
Outline: as §1

[5] = Quantitative highthroughput screen to assess conditional lethalithy of SEM cells grown in RPMI1640 with dialyzed fetal bovine serum (RPMI+ds) (AID 1963884); note: nearly all actives have a fitted effect of over 35% in size; note: potency is the fitted concentration of half-maximal effect;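 for viability: series mostly up to about 46 µM; 100% = DMSO control wells and 0% = empty wells without cells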
Outline: as §1

[6] = Quantitative highthroughput screen to assess conditional lethalithy of NOMO1 cells grown in Human Plasma-Like Medium with dialyzed fetal bovine serum (HPLM+ds) (AID 1963878); note: nearly all actives have a fitted effect of over 35% in size; note: potency is the fitted concentration of half-maximal effect;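 for viability: 100% = DMSO wells and 0% = empty wells on each plate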
Outline: as §1

[7] = Quantitative highthroughput screen to assess conditional lethalithy of SEM cells grown in RPMI1640 with unreated serum (RPMI+s) (AID 1963883); note: nearly all actives have a fitted effect of over 35% in size; note: potency is the fitted concentration of half-maximal effect;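 for viability: 100% = DMSO wells and 0% = empty wells without cells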
Outline: as §1

[8] = Quantitative highthroughput screen to assess conditional lethalithy of P12 Ichikawa cells grown in RPMI1640 with dialyzed fetal bovine serum (RPMI+ds) (AID 1963880); conditions: Potency: P12-Ichikawa viability; note: nearly all actives have a fitted effect of over 35% in size; note: potency is the fitted concentration of half-maximal effect;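 for viability: 100% = DMSO wells and 0% = empty wells on each plate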
Outline: as §1

[9] = Cellular viability qHTS for adrenocortical cancer (ACC) cell line NCI-H295R (AID 1963990);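 note: 0% = DMSO only wells and -100% = full killing with cytotoxic reference compound; nearly all actives have a fitted effect of over 60% in size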
Outline: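 IC50 and maximal efficacy derive from four-parameter logistic modelling of titration curves, with reads scaled between DMSO-only wells (0%) and doxorubicin hydrochloride (100% inhibition). Compounds spanned up to 46 uM over 48 h.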

[10] = Cellular viability qHTS for adrenocortical cancer (ACC) cell line SW-13 (AID 1963989); conditions: SW-13 ACC cells viability, CellTiter-Glo, 48 h; activity (max response): stronger effect = lower value; note: nearly all actives have a fitted effect of over 65% in size; note: potency is the fitted concentration of half-maximal effect;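 for activity (max response): cells grown in serum-free medium with ITS supplement; % is set by controls: 0 for no effect and ±100 for the full control effect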
Outline: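 Luminescent ATP read-out (CellTiter-Glo, 20 min at room temperature) measured metabolically competent SW-13 cells after 48 h compound treatment. Final concentrations spanned up to 46 uM; bortezomib served as positive control.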

CC1(C)C(=O)N(CCN2CCC(C(=O)c3ccc(F)cc3)CC2)c2ccccc21
inactive: Potency [2] | Potency [3] | Potency [4] | Potency [5]
active: Potency [1] 18.7 µM

COCCCCC(=NOCCN)c1ccc(C(F)(F)F)cc1
active: Potency [6] 18.7 µM
inactive: Potency [2]

C=CCNC1=C2C[C@@H](C)C[C@H](OC)[C@@H](O)[C@@H](C)C=C(C)[C@H](OC(N)=O)[C@@H](OC)C=CC=C(C)C(=O)NC(=CC1=O)C2=O
active: Potency [1] 5.9 µM | Potency [6] 5.9 µM | Potency [4] 0.526 µM | Potency [7] 0.332 µM | Potency [5] 0.332 µM

O=C(O)c1cccc(-c2noc(-c3ccccc3F)n2)c1
inactive: Potency [1] | Potency [2] | Potency [8] | Potency [3] | Potency [4] | Potency [7] | Potency [5] | Potency [9]

O=NN(CCCl)C(=O)NCCCl
inactive: Potency [1] | Potency [6] | Potency [2] | Potency [3] | Potency [4] | Potency [5] | activity (max response) [10] 15.2% | Potency [9]

O=c1[nH]c(=O)n([C@H]2C[C@@H](O)[C@@H](CO)O2)cc1I
active: Potency [6] 11.8 µM | Potency [4] 7.43 µM
inactive: Potency [1] | Potency [8]

CC[C@]1(O)C[C@H]2CN(CCC3=c4ccccc4=N[C]3[C@@](C(=O)OC)(c3cc4c(cc3OC)N(C)[C@H]3[C@@](O)(C(N)=O)[C@H](O)[C@]5(CC)C=CCN6CC[C@]43[C@@H]65)C2)C1
active: Potency [6] 0.0148 µM | Potency [2] 0.0833 µM | Potency [8] 0.132 µM | Potency [3] 0.0662 µM | Potency [4] 0.118 µM | Potency [5] 0.118 µM

CCC1=C[C@@H]2CN(C1)Cc1c([nH]c3ccccc13)[C@@](C(=O)OC)(c1cc3c(cc1OC)N(C)[C@@H]1[C@@](O)(C(=O)OC)[C@H](OC(C)=O)[C@]4(CC)C=CCN5CC[C@]31[C@@H]54)C2
active: Potency [1] 0.0743 µM | Potency [2] 0.0372 µM | Potency [3] 0.0209 µM | Potency [4] 0.059 µM | Potency [7] 0.0209 µM

NNCCc1ccccc1
inactive: Potency [1] | Potency [2] | Potency [8] | Potency [3] | activity (max response) [10] -8.17% | Potency [9]

COc1ccc2c(c1)CC[C@H]1[C@@H]2CC[C@]2(C)[C@@H](NCCCCCCN3C(=O)C=CC3=O)CC[C@H]12
inactive: Potency [1] | Potency [6] | Potency [2] | Potency [3] | Potency [7] | Potency [5]

O=C1Nc2ccc(Cl)cc2C(C#CC2CC2)(C(F)(F)F)O1 (stereo not given)
inactive: Potency [1] | Potency [6] | Potency [2] | Potency [4] | Potency [7]

COc1ccc(-c2coc3cc(O)ccc3c2=O)cc1
inactive: Potency [1] | Potency [3] | Potency [7]

CCC(=O)NC[C@H](Cc1ccc(OCCc2nc(-c3ccccc3)oc2C)cc1)NC(C)=CC(=O)c1ccc(C(F)(F)F)cc1
active: Potency [2] 10.5 µM | Potency [8] 16.6 µM | Potency [3] 16.6 µM

Cc1nnc(C(C)C)n1C1C[C@H]2CC[C@@H](C1)N2CC[C@H](NC(=O)C1CCC(F)(F)CC1)c1ccccc1 (stereo not given in full)
active: Potency [2] 16.6 µM

C#Cc1cccc(Nc2ncnc3cc(OCCOC)c(OCCO)cc23)c1
active: Potency [6] 9.35 µM | Potency [10] 6.31 µM

CC(=O)Nc1sc2c(c1-c1nc3ccccc3s1)CNC2
active: Potency [3] 16.6 µM | Potency [4] 18.7 µM | Potency [5] 18.7 µM
inactive: Potency [6] | Potency [2]

c1cc(OCCN2CCCCC2)cc(-c2n[nH]c3ccc(-c4ncn[nH]4)cc23)c1
inactive: Potency [6] | Potency [2] | Potency [8] | Potency [3] | Potency [9]

CCN(CC)CCCCNc1ncc2c(n1)N(C)C(=O)N(c1c(Cl)c(OC)cc(OC)c1Cl)C2
active: Potency [6] 26.4 µM | Potency [4] 14.8 µM | Potency [7] 13.2 µM | Potency [5] 14.8 µM | Potency [10] 25.1 µM

Cc1cnn(C)c1C(=O)Nc1cc(Nc2ccc3c(C=Cc4ccccn4)n[nH]c3c2)ccc1F
active: Potency [6] 16.6 µM | Potency [2] 20.9 µM | Potency [4] 2.96 µM | Potency [7] 3.72 µM | Potency [5] 2.64 µM

Cc1[nH]c(C=C2C(=O)Nc3ccc(S(=O)(=O)N(C)c4cccc(Cl)c4)cc32)c(C)c1C(=O)N1CCN(C)CC1
active: Potency [2] 18.7 µM | Potency [8] 14.8 µM | Potency [3] 18.7 µM | Potency [4] 13.2 µM | Potency [7] 11.8 µM | Potency [5] 6.62 µM

C[C@H](NCc1ccc(OCc2cccc(F)c2)cc1)C(N)=O
active: Potency [6] 20.9 µM | Potency [4] 0.469 µM | Potency [7] 0.662 µM | Potency [5] 0.332 µM

C=CC[C@@H]1C=C(C)C[C@H](C)C[C@H](OC)[C@H]2O[C@@](O)(C(=O)C(=O)N3CCCC[C@H]3C(=O)O[C@H](C(C)=C[C@@H]3CC[C@H](O)[C@H](OC)C3)[C@@H](C)[C@@H](O)CC1=O)[C@@H](C)C[C@@H]2OC
active: Potency [6] 4.18 µM | Potency [8] 6.62 µM | Potency [3] 6.62 µM | Potency [4] 3.32 µM | Potency [7] 1.48 µM

CC(C)N(C[C@H]1O[C@@H](n2cnc3c(N)ncnc32)[C@H](O)[C@@H]1O)C1CC(CCc2nc3ccc(C(C)(C)C)cc3[nH]2)C1 (stereo not given in full)
inactive: activity (max response) [10] 7.65% | Potency [9]
active: Potency [6] 5.88 µM | Potency [8] 3.71 µM | Potency [7] 1.05 µM | Potency [5] 11.7 µM

CO[C@@H]1[C@@H](OC(N)=O)[C@@H](O)[C@H](Oc2ccc3c(O)c(NC(=O)c4ccc(O)c(CC=C(C)C)c4)c(=O)oc3c2C)OC1(C)C
inactive: Potency [2] | Potency [8] | Potency [3] | Potency [4] | Potency [7] | Potency [5] | activity (max response) [10] 15.7% and -3.94% | Potency [9]

COc1cc2c(Nc3ccc(Cl)c(Cl)c3F)ncnc2cc1OCC1C[C@@H]2CN(C)C[C@H]2C1
active: Potency [6] 4.18 µM | Potency [8] 16.6 µM | Potency [3] 13.2 µM | Potency [4] 10.5 µM | Potency [7] 2.64 µM | Potency [5] 11.8 µM

COc1cc(O)c2c(c1)C(=O)c1cc(C)cc(O)c1C2=O
active: Potency [6] 9.11 µM | Potency [4] 6.45 µM | Potency [7] 4.07 µM | Potency [5] 5.12 µM

N#CC(=C(N)Sc1ccccc1N)C(C#N)=C(N)Sc1ccccc1N
inactive: Potency [2] | Potency [8] | Potency [3]

CCNC(=O)CCCC=CC[C@@H]1[C@H](C=CC(O)CCc2ccccc2)[C@@H](O)C[C@@H]1O (stereo not given in full)
inactive: Potency [2] | Potency [8] | Potency [3] | Potency [4] | Potency [7] | Potency [5]

O=C(Cc1cccc(OC(F)(F)F)c1)Nc1ccc(CCCCc2nnc(NC(=O)Cc3ccccn3)s2)nn1
active: Potency [4] 0.0524 µM
inactive: Potency [6] | Potency [2] | activity (max response) [10] 11.1% | Potency [9]

CC(C)c1c(C(=O)Nc2ccccc2)c(-c2ccccc2)c(-c2ccc(F)cc2)n1CC[C@H](O)C[C@@H](O)CC(=O)O
active: Potency [6] 18.7 µM
inactive: Potency [4]

Nc1nc(F)nc2c1ncn2[C@@H]1O[C@H](COP(=O)(O)O)[C@@H](O)[C@H]1O
active: Potency [6] 9.35 µM | Potency [4] 1.48 µM | Potency [7] 8.33 µM | Potency [5] 1.87 µM

Cc1cc(OCCCS(C)(=O)=O)cc(C)c1-c1cccc(COc2ccc3c(c2)OC[C@H]3CC(=O)O)c1
inactive: Potency [6] | Potency [4]

CON=C(C(=O)N[C@@H]1C(=O)N2C(C(=O)O)=C(CSC(=O)c3ccco3)CS[C@H]12)c1csc(N)n1
inactive: Potency [2] | Potency [8] | Potency [3] | Potency [4] | Potency [7] | Potency [5]

CC[C@H]1OC(=O)[C@H](C)[C@@H](O[C@H]2C[C@@](C)(OC)[C@@H](O)[C@H](C)O2)[C@H](C)[C@@H](O[C@@H]2O[C@@H](C)C[C@H](N(C)C)[C@@H]2O)[C@](C)(O)C[C@@H](C)C(=O)[C@H](C)[C@@H](O)[C@]1(C)O
active: Potency [6] 9.35 µM | Potency [2] 16.6 µM | Potency [7] 10.5 µM

COc1ccc(-c2oc3cc(OC)ccc3c2C(=O)c2ccc(C#N)cc2)cc1
inactive: Potency [4] | Potency [7] | Potency [5]
active: Potency [2] 1.87 µM | Potency [8] 2.96 µM | Potency [3] 1.32 µM

CO[C@H]1O[C@@H]2O[C@@]3(C)CC[C@@H]4[C@@H](C)CC[C@@H]([C@H]1C)[C@@]24OO3
active: Potency [8] 14.8 µM | Potency [3] 16.6 µM
inactive: Potency [2] | Potency [4]

CO[C@H]1C[C@@H]2CC[C@@H](C)[C@@](O)(O2)C(=O)C(=O)N2CCCC[C@@H]2C(=O)O[C@H]([C@H](C)C[C@@H]2CC[C@H](OC(=O)C(C)(CO)CO)[C@H](OC)C2)CC(=O)[C@H](C)C=C(C)[C@@H](O)[C@@H](OC)C(=O)[C@H](C)C[C@H](C)C=CC=CC=C1C
active: Potency [2] 6.62 µM

c1ccc(-c2nn3c(c2-c2ccnc4cc(OCCN5CCOCC5)ccc24)CCC3)nc1
inactive: Potency [2] | Potency [3] | Potency [7] | Potency [9]
active: Potency [6] 18.7 µM

CCC[C@H](NC(=O)C(C#N)=Cc1cccc(Br)n1)c1ccccc1
active: Potency [6] 20.9 µM | Potency [8] 26.4 µM

CC(C)n1c(C=C[C@H](O)C[C@H](O)CC(=O)O)c(-c2ccc(F)cc2)c2ccccc21
active: Potency [2] 5.9 µM | Potency [8] 4.69 µM | Potency [3] 4.69 µM

CCOC(=O)N[C@@H]1CC[C@@H]2[C@@H](C1)C[C@H]1C(=O)O[C@H](C)[C@H]1[C@@H]2C=Cc1ccc(-c2cccc(F)c2)cn1
inactive: Potency [2]

CC(=O)NCC(=O)N1[C@H]2CC[C@H]1c1cc(Nc3ncc(C(F)(F)F)c(NC4CCC4)n3)ccc12
active: Potency [6] 0.296 µM | Potency [2] 0.132 µM | Potency [3] 0.132 µM | Potency [7] 0.105 µM | Potency [5] 0.105 µM

N#Cc1ccc(COC[C@H]2O[C@@H](n3c(NCc4ccc(Cl)c(Cl)c4)nc4c(N)ncnc43)[C@@H](O)[C@@H]2O)cc1
active: Potency [6] 7.43 µM
inactive: Potency [2] | Potency [4]

O=C(O)C[C@H](O)C[C@H](O)C=Cc1c(C2CC2)nc2ccccc2c1-c1ccc(F)cc1
active: Potency [6] 20.9 µM | Potency [8] 4.18 µM | Potency [3] 3.72 µM | Potency [7] 11.8 µM

O=c1c2ccccc2nc2n1CCc1c-2[nH]c2ccccc12
inactive: Potency [6]
active: Potency [3] 13.2 µM
